Assay results from PubChem BioAssay (EPA / NIEHS).
Active and inactive are the calls of the source. Rule for the calls: active = hit-call score of the fitted dose curve at least 0.9, where 1 is the maximum; inactive = score below 0.9.

Tests used:
[1] = ATG_GRE_CIS: Attagene CIS-FACTORIAL HepG2 Assay for human Glucocorticoid Response Elements (GRE) (AID 2282947); settings: HepG2 GRE cis-reporter, Attagene multiplex mRNA; actives raise or lower the signal
Summary of the method: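 Cells (HepG2) bearing transfected cis-promoter reporter transcription units were treated with chemical for 24 hours. Reporter mRNA was measured via RT-PCR with capillary electrophoresis, and activity was fitted in both directions relative to DMSO.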

[2] = ATG_ISRE_CIS: Attagene CIS-FACTORIAL HepG2 Assay for human Interferon Regulatory Factor 1 (IRF1) binding to an Interferon-Stimulated Response Element (ISRE) (AID 2282948); settings: HepG2 ISRE cis-reporter (Attagene), mRNA transcription readout; actives raise or lower the signal
Summary of the method: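 Signal reflects induction or loss of ISRE-linked reporter mRNA in transiently transfected HepG2 cells after a 24 h treatment, detected by fluorescent RT-PCR fragments on capillary electrophoresis and normalised to DMSO.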

[3] = ATG_M_32_CIS: Attagene CIS-FACTORIAL HepG2 Assay for M32 Transcription Factor (Internal Marker) (AID 2282949); settings: HepG2 Attagene cis-factorial M32 reporter, mRNA; actives raise or lower the signal;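 note: background control marker of the multiplexed CIS panel rather than a real target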
Summary of the method: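 HepG2 transfectants (cis-regulated reporter transcription units) dosed 24 h. Reporter mRNA by RT-PCR plus CE, analysed as gain or loss relative to DMSO.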

[4] = ATG_M_06_CIS: Attagene CIS-FACTORIAL HepG2 Assay for M06 Transcription Factor (Internal Marker) (AID 2282950); settings: HepG2 Attagene CIS-FACTORIAL M06 internal marker reporter; actives raise or lower the signal
Summary of the method: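 Steps: transfect HepG2 with multiplexed cis-element reporter constructs; dose chemical 24 h; extract RNA with DNase treatment; reverse-transcribe, PCR-amplify, 6-FAM label, HpaI digest; separate fragments by capillary electrophoresis. Activity fitted both directions versus DMSO.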

[5] = target: Hypoxia-inducible factor 1-alpha (Homo sapiens) (UniProt Q16665); test: ATG_HIF1a_CIS: Attagene CIS-FACTORIAL HepG2 Assay for human Hypoxia Inducible Factor 1 (HIF1A) (AID 2282951); settings: HepG2 Attagene cis-factorial HIF1a reporter transcription; actives raise or lower the signal
Sequence of Hypoxia-inducible factor 1-alpha (Homo sapiens) (Q16665 whole entry, looked up): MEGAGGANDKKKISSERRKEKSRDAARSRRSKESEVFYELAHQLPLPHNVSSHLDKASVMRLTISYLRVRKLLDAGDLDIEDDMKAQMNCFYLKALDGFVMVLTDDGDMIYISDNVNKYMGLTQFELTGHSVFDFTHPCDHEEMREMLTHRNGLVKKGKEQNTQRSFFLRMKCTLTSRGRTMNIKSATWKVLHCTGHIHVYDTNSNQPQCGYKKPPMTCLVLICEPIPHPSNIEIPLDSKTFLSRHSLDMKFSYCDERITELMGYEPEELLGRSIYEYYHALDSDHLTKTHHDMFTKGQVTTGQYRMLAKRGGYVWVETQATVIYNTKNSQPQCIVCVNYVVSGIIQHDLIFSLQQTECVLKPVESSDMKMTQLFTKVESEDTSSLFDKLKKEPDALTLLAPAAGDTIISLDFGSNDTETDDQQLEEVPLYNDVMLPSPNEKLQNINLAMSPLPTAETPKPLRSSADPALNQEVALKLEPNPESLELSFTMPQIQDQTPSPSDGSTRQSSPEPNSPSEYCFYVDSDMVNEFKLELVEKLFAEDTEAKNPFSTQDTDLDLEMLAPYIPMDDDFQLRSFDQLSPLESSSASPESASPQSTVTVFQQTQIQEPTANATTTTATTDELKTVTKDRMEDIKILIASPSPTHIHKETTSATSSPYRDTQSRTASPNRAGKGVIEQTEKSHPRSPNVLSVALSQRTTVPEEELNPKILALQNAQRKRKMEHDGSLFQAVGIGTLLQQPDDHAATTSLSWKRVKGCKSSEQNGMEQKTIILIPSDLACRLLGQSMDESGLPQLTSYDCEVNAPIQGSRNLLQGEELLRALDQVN
Summary of the method: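 Cis-element reporter constructs were transiently transfected into HepG2 cells, which were treated for 24 h; reporter RNA was reverse-transcribed, amplified, labelled and resolved by capillary electrophoresis.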

[6] = target: Hepatocyte nuclear factor 6 (Homo sapiens) (UniProt Q9UBC0); test: ATG_HNF6_CIS: Attagene CIS-FACTORIAL HepG2 Assay for human Hepatocyte Nuclear Factor 6 (HNF6) (AID 2282952); settings: HepG2 Attagene cis-factorial HNF6 reporter transcription; actives raise or lower the signal
Sequence of Hepatocyte nuclear factor 6 (Homo sapiens) (Q9UBC0 whole entry, looked up): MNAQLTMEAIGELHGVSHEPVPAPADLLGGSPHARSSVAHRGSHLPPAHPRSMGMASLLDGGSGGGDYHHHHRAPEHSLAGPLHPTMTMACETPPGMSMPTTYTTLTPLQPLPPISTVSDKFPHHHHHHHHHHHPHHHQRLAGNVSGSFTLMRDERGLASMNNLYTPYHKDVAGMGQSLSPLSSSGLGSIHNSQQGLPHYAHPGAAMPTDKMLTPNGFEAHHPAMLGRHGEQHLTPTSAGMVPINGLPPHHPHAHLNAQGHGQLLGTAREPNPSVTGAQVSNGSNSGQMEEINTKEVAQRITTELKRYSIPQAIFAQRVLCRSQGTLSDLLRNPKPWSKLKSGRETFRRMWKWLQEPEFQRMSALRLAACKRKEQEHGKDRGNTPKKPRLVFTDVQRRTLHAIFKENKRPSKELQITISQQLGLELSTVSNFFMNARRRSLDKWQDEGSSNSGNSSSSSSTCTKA
Summary of the method: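 Activity values derive from bidirectional fitting against DMSO of reporter mRNA levels, measured by capillary electrophoresis of labelled RT-PCR products from HepG2 cells exposed 24 h.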

[7] = target: Heat shock factor protein 1 (Homo sapiens) (UniProt Q00613); test: ATG_HSE_CIS: Attagene CIS-FACTORIAL HepG2 Assay for human Heat Shock Transcription Factor 1 (HSE) (AID 2282953); settings: HepG2 HSE cis-reporter, Attagene RNA transcription; actives raise or lower the signal
Sequence of Heat shock factor protein 1 (Homo sapiens) (Q00613 whole entry, looked up, the tested form may be a part): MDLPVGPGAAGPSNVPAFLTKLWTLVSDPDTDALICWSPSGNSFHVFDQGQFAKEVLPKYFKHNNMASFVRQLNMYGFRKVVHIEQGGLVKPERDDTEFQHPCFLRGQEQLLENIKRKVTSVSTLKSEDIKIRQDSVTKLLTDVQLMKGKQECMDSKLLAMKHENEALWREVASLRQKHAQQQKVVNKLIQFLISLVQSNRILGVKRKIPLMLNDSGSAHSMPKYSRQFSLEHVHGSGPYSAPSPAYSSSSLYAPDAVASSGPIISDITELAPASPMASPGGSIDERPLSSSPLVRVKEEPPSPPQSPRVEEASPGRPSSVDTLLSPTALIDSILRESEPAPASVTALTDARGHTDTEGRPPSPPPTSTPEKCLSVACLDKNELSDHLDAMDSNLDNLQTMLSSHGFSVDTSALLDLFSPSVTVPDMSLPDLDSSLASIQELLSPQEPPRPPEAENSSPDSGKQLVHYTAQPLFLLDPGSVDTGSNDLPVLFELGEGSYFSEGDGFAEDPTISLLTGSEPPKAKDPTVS
Summary of the method: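 Cells were transfected with cis-element-driven reporter constructs, dosed for 24 h, then total RNA was reverse-transcribed and reporter cDNA amplified, FAM-labelled and digested with HpaI. Fragments were resolved by capillary electrophoresis; gain or loss was fitted against DMSO.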

[8] = ATG_MRE_CIS: Attagene CIS-FACTORIAL HepG2 Assay for human Metal Responsive Element (MRE) (AID 2282954); settings: HepG2 MRE cis-reporter transcription, Attagene multiplex; actives raise or lower the signal
Summary of the method: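 Cells were transfected with cis-promoter reporter transcription units, then dosed for 24 h. RNA was reverse-transcribed, amplified, fluorescently labelled and resolved by capillary electrophoresis, and activity was fitted in both directions relative to DMSO.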

[9] = ATG_PBREM_CIS: Attagene CIS-FACTORIAL HepG2 Assay for human Phenobarbital-responsive Enhancer Module (PBREM) (AID 2282955); settings: HepG2 PBREM cis-reporter, Attagene multiplexed transcription; actives raise or lower the signal
Summary of the method: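 Multiplexed cis-reporter readout in human hepatoma HepG2 cells; PBREM-regulated transcript quantified after 24 h exposure by fluorescent RT-PCR fragment analysis. Signal changes up or down fitted relative to DMSO.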

[10] = target: Paired box protein Pax-6 (Homo sapiens) (UniProt P26367); test: ATG_Pax6_CIS: Attagene CIS-FACTORIAL HepG2 Assay for human Paired Box 6 (PAX6) (AID 2282956); settings: HepG2 CIS-FACTORIAL PAX6 reporter transcription, RNA readout; actives raise or lower the signal
Sequence of Paired box protein Pax-6 (Homo sapiens) (P26367 whole entry, looked up): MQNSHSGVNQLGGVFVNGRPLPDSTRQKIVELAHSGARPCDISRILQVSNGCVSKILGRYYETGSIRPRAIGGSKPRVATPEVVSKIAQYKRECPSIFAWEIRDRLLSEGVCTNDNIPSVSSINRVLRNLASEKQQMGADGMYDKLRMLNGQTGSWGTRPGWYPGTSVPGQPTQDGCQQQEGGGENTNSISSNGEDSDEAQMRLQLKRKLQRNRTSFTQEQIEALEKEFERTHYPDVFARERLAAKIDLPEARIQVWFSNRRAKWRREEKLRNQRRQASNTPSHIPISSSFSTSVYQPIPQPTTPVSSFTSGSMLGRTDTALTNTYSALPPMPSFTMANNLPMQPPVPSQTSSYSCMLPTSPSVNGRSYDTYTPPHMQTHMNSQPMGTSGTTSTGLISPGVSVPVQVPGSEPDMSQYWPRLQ
Summary of the method: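 Values derive from bidirectional curve fitting of reporter mRNA signal relative to DMSO. HepG2 cells bearing transfected cis-regulated MRTUs were exposed for 24 h; transcripts were read by RT-PCR and capillary electrophoresis.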

[11] = ATG_PXRE_CIS: Attagene CIS-FACTORIAL HepG2 Assay for human Pregnane X Receptor Element (PXRE) (AID 2282957); settings: HepG2 Attagene CIS-FACTORIAL PXRE reporter, mRNA; actives raise or lower the signal
Summary of the method: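 Fluorescent capillary electrophoresis of amplified reporter cDNA gave the signal, collected 24 h after dosing HepG2 cells that held transfected cis-element reporter constructs.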

[12] = ATG_PPRE_CIS: Attagene CIS-FACTORIAL HepG2 Assay for human Peroxisome Proliferator-activated Response Element (PPRE) (AID 2282958); settings: HepG2 PPRE cis-element reporter, Attagene transcription factor profiling; actives raise or lower the signal
Summary of the method: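 DMSO served as negative control and baseline for bidirectional curve fitting. Signal came from PPRE-regulated reporter mRNA in HepG2 cells, measured 24 h post-dosing by RT-PCR, 6-FAM primer extension and capillary electrophoresis.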

[13] = ATG_RORE_CIS: Attagene CIS-FACTORIAL HepG2 Assay for human RAR-related Orphan Receptor Element (RORE) (AID 2282959); settings: HepG2 Attagene cis-factorial RORE reporter, mRNA; actives raise or lower the signal
Summary of the method: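 Transfect HepG2 with MRTUs; treat 24 h; extract RNA; RT with oligo(dT); PCR with reporter-specific primers; 6-FAM primer extension; HpaI digest 2 h at 37 C; capillary electrophoresis. Fit vs DMSO, bidirectional.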

[14] = target: Transcription factor Sp1 (Homo sapiens) (UniProt P08047); test: ATG_Sp1_CIS: Attagene CIS-FACTORIAL HepG2 Assay for human Specificity Protein 1 (Sp1) (AID 2282961); settings: HepG2 Sp1 cis-reporter transcription, actives raise or lower the signal
Sequence of Transcription factor Sp1 (Homo sapiens) (P08047 whole entry, looked up): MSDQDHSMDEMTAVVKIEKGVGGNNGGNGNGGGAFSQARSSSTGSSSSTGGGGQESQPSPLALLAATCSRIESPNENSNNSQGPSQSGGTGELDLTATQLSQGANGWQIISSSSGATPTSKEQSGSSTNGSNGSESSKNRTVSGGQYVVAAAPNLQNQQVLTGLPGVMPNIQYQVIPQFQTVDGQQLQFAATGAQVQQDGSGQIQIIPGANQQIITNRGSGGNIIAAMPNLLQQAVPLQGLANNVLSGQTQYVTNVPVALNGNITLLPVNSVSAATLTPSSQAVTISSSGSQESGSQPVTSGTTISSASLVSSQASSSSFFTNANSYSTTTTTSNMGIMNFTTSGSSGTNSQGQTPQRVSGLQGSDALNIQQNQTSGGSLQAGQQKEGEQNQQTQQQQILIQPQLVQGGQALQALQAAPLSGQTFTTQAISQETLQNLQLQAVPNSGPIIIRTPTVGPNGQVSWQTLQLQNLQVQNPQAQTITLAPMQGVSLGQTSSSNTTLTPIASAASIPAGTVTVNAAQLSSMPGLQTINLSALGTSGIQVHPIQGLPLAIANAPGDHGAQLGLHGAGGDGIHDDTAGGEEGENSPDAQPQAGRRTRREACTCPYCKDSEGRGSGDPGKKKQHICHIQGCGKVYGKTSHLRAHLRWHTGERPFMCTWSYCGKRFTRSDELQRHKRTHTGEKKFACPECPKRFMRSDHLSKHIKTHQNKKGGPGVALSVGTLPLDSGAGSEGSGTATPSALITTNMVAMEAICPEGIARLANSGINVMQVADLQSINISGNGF
Summary of the method: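 Chemicals are dosed onto HepG2 cells transfected with multiple cis-promoter reporter constructs, and after 24 h reporter RNA is reverse-transcribed, PCR-amplified and resolved by capillary electrophoresis for fluorescence quantitation; activity is scored up or down against DMSO.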

[15] = ATG_SREBP_CIS: Attagene CIS-FACTORIAL HepG2 Assay for human Sterol Regulatory Element Binding (SREBP) (AID 2282962); settings: HepG2 Attagene cis-factorial SREBP reporter, mRNA; actives raise or lower the signal
Summary of the method: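 Values derive from bidirectional curve fitting with DMSO as baseline. The underlying measurement is reporter mRNA from cis-element-regulated units in transiently transfected HepG2, quantified by RT-PCR and capillary electrophoresis after 24 h exposure.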

[16] = target: Signal transducer and activator of transcription 3 (Homo sapiens) (UniProt P40763); test: ATG_STAT3_CIS: Attagene CIS-FACTORIAL HepG2 Assay for human Signal Transducer and Activator of Transcription 3 (STAT3) (AID 2282963); settings: HepG2, Attagene cis-factorial STAT3 reporter transcription; actives raise or lower the signal
Sequence of Signal transducer and activator of transcription 3 (Homo sapiens) (P40763 whole entry, looked up): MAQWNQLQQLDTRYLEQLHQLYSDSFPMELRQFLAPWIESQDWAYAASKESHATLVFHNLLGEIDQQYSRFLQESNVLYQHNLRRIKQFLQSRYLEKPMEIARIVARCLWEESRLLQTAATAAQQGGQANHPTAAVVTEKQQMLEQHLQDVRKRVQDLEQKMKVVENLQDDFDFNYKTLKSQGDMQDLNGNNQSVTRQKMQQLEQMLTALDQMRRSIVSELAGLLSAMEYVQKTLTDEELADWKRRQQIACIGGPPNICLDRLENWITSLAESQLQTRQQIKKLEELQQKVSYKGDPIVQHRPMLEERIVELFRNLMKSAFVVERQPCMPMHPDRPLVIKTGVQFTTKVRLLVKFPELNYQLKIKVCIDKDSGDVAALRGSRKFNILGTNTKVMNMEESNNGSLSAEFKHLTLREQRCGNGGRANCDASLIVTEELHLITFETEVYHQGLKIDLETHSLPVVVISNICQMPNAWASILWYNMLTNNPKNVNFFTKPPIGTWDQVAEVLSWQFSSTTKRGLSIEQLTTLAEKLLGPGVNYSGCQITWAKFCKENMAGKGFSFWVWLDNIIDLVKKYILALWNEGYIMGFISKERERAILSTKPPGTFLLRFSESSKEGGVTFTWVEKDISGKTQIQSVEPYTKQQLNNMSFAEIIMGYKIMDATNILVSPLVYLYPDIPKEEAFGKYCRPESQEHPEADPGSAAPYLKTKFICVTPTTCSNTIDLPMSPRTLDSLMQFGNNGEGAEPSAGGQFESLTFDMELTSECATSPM
Summary of the method: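 HepG2, MRTU-transfected, 24 h dosing. RNA → RT → PCR → FAM label → HpaI → CE. Bidirectional fit vs DMSO.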

[17] = ATG_TCF_b_cat_CIS: Attagene CIS-FACTORIAL HepG2 Assay for human T-Cell-Factor with beta-catenin (TCF/b-cat) (AID 2282965); settings: HepG2 TCF/beta-catenin cis-reporter transcription, actives raise or lower the signal
Summary of the method: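 Using capillary electrophoresis as the read-out, labelled reporter cDNA fragments from transiently transfected HepG2 were sized and quantified. Exposure lasted 24 hours; activity in either direction was referenced to DMSO.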

[18] = ATG_Sox_CIS: Attagene CIS-FACTORIAL HepG2 Assay for human SRY-box transcription factor (SOX) (AID 2282960); settings: HepG2 Attagene cis-factorial SOX reporter, mRNA; actives raise or lower the signal
Summary of the method: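 Fluorescence-labelled cDNA fragments from reporter transcripts, sized by CE, give the signal. Cells: HepG2, transiently transfected with cis-regulated reporter units. Exposure 24 h; DMSO negative control; bidirectional curve fitting.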

[19] = ATG_TA_CIS: Attagene CIS-FACTORIAL HepG2 Assay for human TA Basal Promoter (AID 2282964); settings: HepG2 Attagene CIS-factorial TA basal promoter reporter; actives raise or lower the signal
Summary of the method: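 Steps: transfect HepG2 with MRTUs; dose 24 h; isolate RNA, DNase-treat, reverse-transcribe; PCR and FAM-label reporter cDNA; digest with HpaI 2h at 37 C; run capillary electrophoresis. Activity fitted both directions against DMSO.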

Measured: AC50

O=C1CCC(=O)N1Cl
inactive: [1] | [2] | [3] | [4] | [5] | [6] | [7] | [8] | [9] | [10] | [11] | [12] | [13] | [14] | [15] | [16] | [17]

CCCCCCCCCCCCCOP(=O)(O)O
active: [11] 7.54 µM
inactive: [1] | [2] | [3] | [4] | [5] | [6] | [7] | [9] | [10] | [12] | [13] | [18] | [14] | [15] | [16] | [19] | [17]

CCCCCCCCC(=O)OCC
inactive: [1] | [2] | [3] | [4] | [5] | [6] | [7] | [8] | [10] | [11] | [12] | [13] | [18] | [14] | [15] | [16] | [17]

c1ccc2c(c1)ccc1ncccc12
active: [2] 150 µM | [11] 25.3 µM
inactive: [1] | [3] | [4] | [5] | [6] | [7] | [8] | [9] | [10] | [12] | [13] | [18] | [14] | [15] | [16] | [19] | [17]

O=C(Nc1ccccc1)c1ccccc1O
inactive: [1] | [2] | [3] | [4] | [5] | [6] | [8] | [9] | [10] | [13] | [18] | [14] | [15] | [16] | [19] | [17]
active: [11] 27.4 µM | [12] 100 µM

CC(=O)Nc1nnc(S(N)(=O)=O)s1
inactive: [1] | [2] | [3] | [4] | [5] | [6] | [7] | [8] | [9] | [10] | [11] | [13] | [18] | [14] | [15] | [16] | [19] | [17]

Cc1ccc([N+](=O)[O-])cc1S(=O)(=O)O
inactive: [1] | [2] | [3] | [4] | [5] | [6] | [7] | [8] | [10] | [12] | [13] | [15] | [16] | [19] | [17]
active: [18] 180 µM | [14] 156 µM

CC(C)(Oc1ccc(C2CC2(Cl)Cl)cc1)C(=O)O (stereo unspecified)
inactive: [1] | [2] | [3] | [4] | [5] | [6] | [7] | [8] | [9] | [10] | [13] | [18] | [14] | [15] | [16] | [17]
active: [11] 41.1 µM | [12] 48.3 µM

COC(=O)/C=C\C(=O)O
active: [11] 30.7 µM
inactive: [1] | [2] | [3] | [4] | [5] | [6] | [8] | [9] | [10] | [12] | [13] | [18] | [14] | [15] | [16] | [19] | [17]

C=CC(=O)OCCC(=O)O
inactive: [1] | [2] | [3] | [4] | [5] | [6] | [7] | [8] | [9] | [10] | [11] | [13] | [18] | [14] | [15] | [16] | [19] | [17]

CCC(CO)CO
inactive: [1] | [2] | [3] | [4] | [5] | [6] | [7] | [8] | [10] | [11] | [12] | [13] | [18] | [14] | [15] | [16] | [19] | [17]

FC(F)(F)C(=NOCC1OCCO1)c1ccc(Cl)cc1
active: [8] 100 µM | [11] 12.1 µM | [12] 130 µM
inactive: [1] | [2] | [3] | [4] | [5] | [6] | [7] | [9] | [10] | [13] | [14] | [15] | [16] | [19]

CCOC(=O)c1ccc(N(C)C)cc1
inactive: [1] | [2] | [3] | [4] | [5] | [6] | [8] | [9] | [10] | [12] | [13] | [18] | [14] | [15] | [16] | [19] | [17]
active: [11] 28.1 µM

O=C(O)CCCCCCCCCC(=O)O
inactive: [1] | [2] | [3] | [4] | [5] | [6] | [7] | [8] | [10] | [11] | [12] | [13] | [18] | [14] | [15] | [16] | [19]

CCO[Si](C)(OCC)OCC
inactive: [1] | [2] | [3] | [4] | [5] | [6] | [7] | [8] | [9] | [10] | [11] | [13] | [18] | [14] | [15] | [16] | [19] | [17]
